The panel holds about 83,000 compounds, 20% with a hit somewhere; the sample as a whole holds those more often.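 Growth was measured after 48 h exposure to one concentration of compound in 96-well plates. Values under 10 count as active.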 A number with no mark means an inactive call. Active and inactive are the calls of the source.
Legend:
Assay in all cases: NCI-60 one-dose screen, 48 h (100 = growth as untreated, 0 = no growth, -100 = all killed)
Settings in all cases: 10 µM unless noted
[1] = test system: SR leukemia
[2] = test system: RPMI-8226 leukemia
[3] = test system: OVCAR-8 ovarian
[4] = test system: OVCAR-5 ovarian
[5] = test system: OVCAR-4 ovarian
[6] = test system: SK-OV-3 ovarian
[7] = test system: IGROV1 ovarian
[8] = test system: HS 578T breast
[9] = test system: NCI/ADR-RES ovarian
[10] = test system: T-47D breast
[11] = test system: BT-549 breast
[12] = test system: MDA-MB-435 melanoma
[13] = test system: SW-620 colon
[14] = test system: MCF7 breast
[15] = test system: HCT-116 colon
[16] = test system: HCC-2998 colon
[17] = test system: KM12 colon
[18] = test system: OVCAR-3 ovarian

Row | SMILES | growth [1] | growth [2] | growth [3] | growth [4] [%] | growth [5] [%] | growth [6] | growth [7] | growth [8] | growth [9] | growth [10] [%] | growth [11] | growth [12] [%] | growth [13] | growth [14] | growth [15] | growth [16] [%] | growth [17] | growth [18]
1 | COC(=O)c1oc2c(C(=O)/C=C/c3ccc(OC)cc3)c(OCCN3CCOCC3)ccc2c1C | -28% (active) | -50.7% (active) | -37.6% (active) | 29.8 | 16 | 17.9% | -4.01% (active) | -15.1% (active) | 9.24% (active) | 14 | -6.36% (active) | 20 | -96.8% (active) | 10.5% | -73.9% (active) | 23.7 | -10.1% (active) | –
2 | COc1cc(-c2nc3ccccc3s2)ccc1OCc1nc2n(n1)S(=O)(=O)c1ccccc1N2C | 27.1% | 61.2% | 74.5% | 99.1 | 93.3 | 84.6% | 25.6% | 48.7% | 93% | 85.3 | 80.2% | 90 | 92.4% | 90.5% | 66.1% | 109 | 84.2% | –
3 | COc1cc(NC(C)CCCN2C(=O)c3ccccc3C2=O)c2nccc(C)c2c1OC (stereo unspecified) | 33% | 64.3% | 91.6% | 110 | 70.5 | 107% | 44.1% | 98.7% | 74% | 78.2 | 113% | 104 | 93.5% | 40.4% | 87.8% | 113 | 97.4% | –
4 | CCC1S/C(=N\N=C(/C)c2ccco2)N(c2ccccc2)C1=O (stereo unspecified) | 92.4% | 60.4% | 106% | 105 | 98.4 | 135% | -17.1% (active) | 231% | 105% | 107 | 106% | 92.7 | 119% | 81% | 68.6% | 112 | 86.1% | –
5 | COc1ccccc1N1CCN(CCCOc2ccc(OCCCN3CCN(c4ccccc4OC)CC3)c(C(=O)c3cc(OC)c(OC)c(OC)c3)c2)CC1 | 99.7% | 155% | 105% | 109 | 109 | 100% | 122% | 106% | 105% | 104 | 96.3% | 122 | 102% | 95.1% | 111% | 107 | 113% | –
6 | Fc1ccc(/C=N/n2c(-c3cc(Cl)cc(Cl)c3Cl)nn(CNc3ccc(Cl)nn3)c2=S)cc1 | 79.7% | 82.4% | 95.7% | 89.9 | 91.8 | 90.2% | 96.3% | 108% | 86.7% | 86 | – | 97.9 | 112% | 98.9% | 78.1% | 107 | 97.3% | –
7 | CN1CCN(C(=O)/C=C/c2ccc([N+](=O)[O-])o2)CC1 | 53.6% | 82.3% | 77.4% | 127 | 76.3 | 100% | – | 69.2% | 99.7% | 110 | 105% | 72.7 | 82% | 68.7% | 81.6% | 103 | 83.9% | 92%
8 | O=C(Nc1cccc([N+](=O)[O-])c1)c1ccc2ccccc2c1O | 92.2% | -7.69% (active) | 80% | 64.2 | 44.5 | 74.6% | – | 69.7% | 53.1% | 35.8 | 80% | 49.7 | 74% | 77% | 59.4% | 67 | 79.1% | 36.9%
9 | CCN(CC)c1ccc(C2CC(c3cc(OC)c(OC)c(OC)c3)=NN2)cc1 (stereo unspecified) | -10.8% (active) | -13.1% (active) | 6.48% (active) | 40.6 | 37.2 | 5.94% (active) | 17.7% | -13.3% (active) | -37% (active) | 29.9 | -2.69% (active) | 21.6 | 18.4% | 6.88% (active) | 9.61% (active) | 21.2 | 11.1% | –
10 | COc1cc(NC(C)CCCN2C(=O)c3ccccc3C2=O)c2nc(C)ccc2c1OC (stereo unspecified) | 36.7% | 70.1% | 88.2% | 100 | 69.4 | 106% | 129% | 113% | 83.3% | 95.1 | 103% | 111 | 97.3% | 90.6% | 85.4% | 95.4 | 107% | –
11 | c1cncc(-c2nc3ccccc3[nH]2)c1 | 90.6% | 75.3% | 98.4% | 86.5 | 104 | 95.3% | – | 78.4% | 96.1% | 103 | 100% | 121 | 85.1% | 85.1% | 93.8% | 92.2 | 97.5% | 98.6%
12 | CCC1S/C(=N\N=C(/C)c2cc3ccccc3o2)N(c2ccccc2)C1=O (stereo unspecified) | 15% | 65.4% | 105% | 106 | 95.1 | 116% | -12.9% (active) | 98.7% | 89% | 85.1 | – | 107 | 106% | 162% | 80.8% | 113 | 114% | –
13 | CCCCCCCCCCCC(=O)OCCNC(=O)C[n+]1ccccc1 | 104% | 100% | 97.4% | 113 | 105 | 96.7% | – | 139% | 113% | 95.3 | – | – | 116% | 97.9% | 103% | 111 | 110% | 115%
14 | COc1ccc2c(c1)/C(=C/c1c(-c3cc(OC)c(OC)c(OC)c3Br)nc3sccn13)C(=O)N2 | 95.1% | 85.9% | 99.6% | 105 | 100 | 96.6% | 45.7% | 83.2% | 92.2% | 90.1 | – | 93.2 | 94.4% | 85% | 87.7% | 134 | 94.6% | –
15 | Oc1ccc(Cl)cc1Sc1cc(Cl)ccc1O | 90.4% | 86.3% | 90.8% | 100 | 70.2 | 106% | – | 108% | 101% | 75.8 | – | – | 103% | 91.3% | 86.9% | 106 | 106% | 77%
16 | O=C(NC(=S)Nc1ccc(Cl)cc1)c1ccccc1 | 67.9% | 95.3% | 102% | 84.8 | 85.6 | 115% | – | 127% | 104% | 105 | – | 96.9 | 109% | 59.2% | 92.5% | 106 | 124% | 125%
17 | Cc1nssc1=S | 97.6% | 97% | 97.9% | 94.6 | 109 | 110% | -13.5% (active) | 98.3% | 96.6% | 105 | – | 104 | 103% | 93.7% | 96.9% | 108 | 108% | –
18 | O=C1C(SCCO)=C(SCCO)C(=O)N1c1ccc(-c2ccccc2)cc1 | -47.6% (active) | -14% (active) | 3.35% (active) | 102 | 10.3 | 106% | – | -50.7% (active) | 104% | 24 | – | 92.2 | -66.9% (active) | 80.5% | 13.7% | 79.8 | 83.4% | -92% (active)

— PubChem BioAssay (NCI)
